Compound activity: PubChem, National Center for Advancing Translational Sciences (NCATS)
The entries come from a sample that favours hits as a whole.
RORg inh: blocks mouse ROR gamma transcriptional activity. 310,000 tested, 5.4% active. P51450. Drosophila S2 Gal4-RORgamma UAS-luciferase reporter, 20 h. AID 2551. Potency, µM (top dose mostly 53.6 µM), hits mostly inhibitors; note: nearly all actives have a fitted effect of over 60% in size
Target sequence (P51450 whole entry, looked up, the tested form may be a part): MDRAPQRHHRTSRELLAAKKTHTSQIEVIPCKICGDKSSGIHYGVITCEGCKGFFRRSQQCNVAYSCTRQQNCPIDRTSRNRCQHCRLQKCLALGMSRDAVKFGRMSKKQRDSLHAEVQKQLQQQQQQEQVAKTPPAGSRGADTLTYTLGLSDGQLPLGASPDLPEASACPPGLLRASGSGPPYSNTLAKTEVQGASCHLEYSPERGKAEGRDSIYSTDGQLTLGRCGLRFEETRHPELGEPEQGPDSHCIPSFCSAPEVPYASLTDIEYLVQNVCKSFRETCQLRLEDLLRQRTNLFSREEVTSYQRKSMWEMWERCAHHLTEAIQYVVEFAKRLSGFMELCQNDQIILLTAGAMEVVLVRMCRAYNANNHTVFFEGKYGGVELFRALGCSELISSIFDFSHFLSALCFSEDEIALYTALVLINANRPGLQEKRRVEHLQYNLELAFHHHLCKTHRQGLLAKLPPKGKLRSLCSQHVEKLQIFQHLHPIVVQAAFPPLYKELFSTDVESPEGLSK
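Read-out: Photinus luciferase luminescence; inhibitors lower reporter signal. Insect Schneider cells with Gal4-ROR gamma fusion under metallothionein promoter, UAS reporter; 700 uM final copper sulfate induction, 20 hr, ambient temperature.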
ERG Ets-DNA blk: ERG Ets/DNA interaction inhibition | P11308 | Potency, µM (top dose mostly 76.9 µM), most hits filed as inhibitors | AID 624246 | fluorescence polarization, His-ERG Ets domain / labelled DNA | 370,000 tested, 0.028% active; active = well fitted inhibition curve with a large enough effect in the polarisation, with a control signal flat; inconclusive = small, poorly fitted or top-dose-only effect, or effect the other way, or a change in a side signal; inactive = no such curve, though single readings can be large or run the other way; the % refers to the polarisation;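 note: polarization taken with two DNA probes labelled with fluorescein and Texas red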
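His-tagged ERG Ets domain (1 uM in the protein solution; 300mM KCl, 50mM Tris-HCl, 1mM EDTA, 1mM DTT, pH 7.5) received compound, then a probe mix of 5 nM fluorescein-DNA and 100nM Texas-615-DNA. Fluorescence polarization was read for both dyes.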
Giardia killer: kills Giardia lamblia; activity change, % at 7.66 µM, hits read low; Giardia lamblia trophozoite viability; 340,000 tested, 0.15% active; in the data active = activity change below about -80%; inconclusive = between about -30% and that limit;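 note: parasites exposed to compound for two days anaerobically before the ATP read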
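Anaerobic 48 hrs incubation at 37 deg C of 100 trophozoites/well with test compounds; ATPLite 1-Step luminescence, 15-30 min RT, reports cellular ATP as viability.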
Gal4-VP16 FLuc: counter-screen for ROR gamma inhibitors: Gal4-VP16 reporter. Potency, µM (series often up to 53.6 µM), actives largely listed as inhibitors. Drosophila S2 Gal4-VP16 UAS-luciferase, luminescence, 20 h. 310,000 tested, 3.5% active;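 note: Gal4-VP16 expression switched on by copper sulfate through the metallothionein promoter; nearly all actives have a fitted effect of over 50% in size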
Integrin act MD: activates integrin-mediated alleviation for muscular dystrophy; alpha7betagal myoblasts, beta-gal FDG fluorescence, 48 h; Potency, µM (titrated, usually from 38.3 µM), actives largely listed as activators; 350,000 tested, 0.064% active; note: nearly all actives have a fitted effect of over 60% in size
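Alpha7betagal+/- myoblasts (passage 13) were plated 16-24 hr, then exposed to compounds (1:260 dilution of DMSO stock) for 48 hours at 37C. After MPER lysis, β-galactosidase reporter activity was read as FDG fluorescence (ex 480/em 540) after 30 minutes.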
Of the large screens only hits and unclear results are named; the others gave an inactive call. Unless noted, calls come from the whole dose curve; as a rule, active = well fitted curve in the direction sought with a large enough effect; inconclusive = small, poorly fitted or top-dose-only effect, or another doubt; inactive = no such curve, though single readings can be large; an effect the other way counts as inactive or inconclusive.

Cc1ccc(C(c2nnnn2C(C)(C)C)N(Cc2ccco2)Cc2cccs2)cc1 (centres undefined)	RORg inh 10µM, Gal4-VP16 FLuc 7.08µM
Cc1ccc(/C=N/Nc2cc(C)nc(N3CCOCC3)n2)cc1	none
Cc1cc(C)nc(SC(C(=O)O)c2ccccc2)n1 (centres undefined)	none
Cc1cccc(C(=O)NC(=S)Nc2cccc3nc(C)ccc23)c1	RORg inh 7.1µM, Gal4-VP16 FLuc 10µM
O=[N+]([O-])c1ccc(Sc2cc[n+]([O-])c3ccccc23)c([N+](=O)[O-])c1	RORg inh 11µM, Gal4-VP16 FLuc 18µM
CC1(CC(=O)Nc2ccccc2)NC(=S)N(c2ccccc2)N1 (centres undefined)	RORg inh 7.9µM
c1ccc2c(c1)SCc1c-2[nH]c2ccccc12	RORg inh 4.47µM, Gal4-VP16 FLuc 10µM (no result: ERG Ets-DNA blk, Giardia killer, Integrin act MD)
Cc1[nH]c2ccccc2c1/C=N/NC(=S)NCc1ccccc1	RORg inh 11µM, Gal4-VP16 FLuc inconclusive
CC(=O)c1ccc(NC(=S)NC(C)c2ccc(Cl)cc2Cl)cc1 (centres undefined)	RORg inh 11µM
O=C(NC(=S)NC1CCN(Cc2ccccc2)CC1)c1ccc(F)cc1	RORg inh 7.1µM, Gal4-VP16 FLuc 11µM, Integrin act MD inconclusive
Cc1cccc(NC(=S)N/C(=N/S(=O)(=O)c2ccccc2)c2ccccc2)c1	RORg inh inconclusive, Gal4-VP16 FLuc inconclusive
Cc1ccccc1OCCNC(=S)Nc1ccccc1	RORg inh 3.2µM, Gal4-VP16 FLuc 5.6µM
CC(C)OC(=S)N/C(=N\S(=O)(=O)c1ccccc1)c1ccccc1	RORg inh 0.447µM
COc1cc(NC(=S)NC(=O)c2c(OC)cccc2OC)ccc1NC(=O)c1cccs1	RORg inh inconclusive
O=C1C(Cl)=C(NCCCO)C(=O)c2ccccc21	RORg inh 11µM, Giardia killer inconclusive, Gal4-VP16 FLuc inconclusive
COc1cc(NC(=O)c2ccc(C(=O)Nc3cc(OC)c(Cl)cc3OC)cc2)c(OC)cc1Cl	none (no result: RORg inh, Giardia killer, Gal4-VP16 FLuc, Integrin act MD)
Cc1cccc(CSc2cccc3cccnc23)c1	RORg inh 4.5µM, Gal4-VP16 FLuc 7.9µM
O=C(CCCSc1nc2ccccc2[nH]1)N1CCN(c2ccccc2)CC1	none
COc1ccc(C(=O)N2CCCC(C(N)=O)C2)cc1S(=O)(=O)N1CCOCC1 (centres undefined)	none (no result: RORg inh, Gal4-VP16 FLuc)
N#Cc1cccc(-c2nc3cnc(N4CCOCC4)nc3n(C3CC3)c2=O)c1	none (no result: ERG Ets-DNA blk, Giardia killer, Integrin act MD)
CN1CCN(C(=O)CCN2C(=O)/C(=C\c3ccccc3F)SC2=S)CC1	RORg inh 5.62µM
COc1ccc(C2C3=C(Nc4ncnn42)c2ccccc2CC3)cc1OC (centres undefined)	none (no result: ERG Ets-DNA blk, Giardia killer, Integrin act MD)
Clc1ccc(C=NNc2ccccn2)c(Cl)c1	none (no result: RORg inh, Gal4-VP16 FLuc)
Cc1cccc(-n2ncc3c(N4CCCCCC4)ncnc32)c1	none (no result: RORg inh, Giardia killer, Gal4-VP16 FLuc, Integrin act MD)
O=C1C=C(Nc2cccc3cccnc23)c2ccccc2C1=O	RORg inh 10µM, Gal4-VP16 FLuc 10µM
CC1=NN(C(N)=S)C(=O)C1N=Nc1ccc(Cl)cc1Cl (centres undefined)	RORg inh 0.45µM, Gal4-VP16 FLuc 0.63µM
CCc1c(C)sc(NC(=S)NC(C)C2CCCO2)c1C(=O)OC (centres undefined)	RORg inh 15.8µM, Gal4-VP16 FLuc 10µM
O=C(N/N=C/c1ccc(-c2ccccc2)o1)c1ccccc1O	RORg inh inconclusive, Gal4-VP16 FLuc 0.63µM
COc1cccc2cc(C(=O)NCc3ccc(Cl)cc3)c(=N)oc12	RORg inh 0.0891µM, Gal4-VP16 FLuc inconclusive
Cc1ccc(CN2CCNC(=O)C2CC(=O)N(C)C2CCOCC2)cc1 (centres undefined)	RORg inh inconclusive
CCOC(=O)C1CCCN(C(=S)Nc2cc(C)cc(C)c2)C1 (centres undefined)	RORg inh 11µM, Gal4-VP16 FLuc inconclusive
Cc1nc(-c2coc3cc(OCC(=O)O)ccc3c2=O)cs1	RORg inh 7.08µM, Giardia killer inconclusive, Gal4-VP16 FLuc 6.31µM
Cc1ccc(C)c(NC(=O)Nc2cc3c(cc2N2CCCCC2)n(C)c(=O)n3C)c1	none (no result: RORg inh, Giardia killer, Gal4-VP16 FLuc, Integrin act MD)
COc1ccc(/C=C/c2ccncc2)cc1OC	none
N#C/C(=N\Nc1ccc(S(=O)(=O)N2CCCCC2)cc1)C(N)=S	RORg inh inconclusive
O=C(O)c1ccc(/C=N/Nc2ccc(F)cc2F)cc1	RORg inh 12.6µM, Gal4-VP16 FLuc inconclusive
COc1ccc(C(C(=O)NC(C)(C)C)N(C(=O)Cn2nnc3ccccc32)c2cccc(C(C)=O)c2)cc1O (centres undefined)	none
Cc1nn(CCc2n[nH]c(=S)n2C2CCCCC2)c(C)c1Br	RORg inh 5.6µM, Gal4-VP16 FLuc inconclusive
COc1ccc(C(=O)N/N=C/c2ccccc2C(=O)O)cc1OC	none
CC(=O)c1cccc(N/C=C\C(=O)c2ccc(C)cc2)c1	RORg inh 2.2µM, Gal4-VP16 FLuc 8.9µM
O=C(N[C@@H](Cc1ccccc1)C(=O)OCc1ccccc1)c1nc[nH]c1C(=O)N1CCc2ccccc2C1	RORg inh 13µM, Gal4-VP16 FLuc inconclusive
Cc1nc(-c2coc3cc(O)c(C)cc3c2=O)cs1	Giardia killer inconclusive, Gal4-VP16 FLuc inconclusive
O=C(CSc1nnc(-c2ccncc2)n1-c1ccccc1)NC1CC1	none
COC(=O)c1ccc(NC(=O)CN2CCN(CC#N)CC2)cc1	none
Cc1ccc2nsnc2c1S(=O)(=O)Nc1cccc2cccnc12	RORg inh 1.1µM, Gal4-VP16 FLuc 0.63µM (no result: ERG Ets-DNA blk, Giardia killer, Integrin act MD)
CC1CC2=C(NC(=S)NC2c2ccc(F)cc2)/C(=C/c2ccc(F)cc2)C1 (centres undefined)	RORg inh 1.58µM, Gal4-VP16 FLuc 7.08µM
COC(=O)Cc1ccc(NC(=S)N2CCN(c3cc(Cl)ccc3C)CC2)cc1	RORg inh 12.6µM, Gal4-VP16 FLuc inconclusive
O=C(Nc1cccc([N+](=O)[O-])c1)c1ccc(CN2CCOCC2)cc1	RORg inh inconclusive, Gal4-VP16 FLuc inconclusive
O=C(CCS(=O)(=O)c1ccccc1)Nc1ccc(-c2nc3ccccc3s2)cc1	RORg inh inconclusive, Gal4-VP16 FLuc 5.6µM
NNC(=O)c1ccc(CSc2cccc3cccnc23)cc1	RORg inh inconclusive
C[C@H](NC(=O)c1nc[nH]c1C(=O)N1CCN(C(=O)OC(C)(C)C)CC1)C(=O)OCc1ccccc1	RORg inh inconclusive
Nc1nnc(CSCc2ccc(Cl)cc2Cl)s1	none
CC1CCC(NC(=O)c2ccc(CS(=O)(=O)c3ccc(Cl)cc3)o2)CC1 (centres undefined)	none (no result: RORg inh, Giardia killer, Gal4-VP16 FLuc, Integrin act MD)
O=C(/C=C/c1ccc(/C=C/C(=O)Nc2ccc(C3=NCCN3)cc2)cc1)Nc1ccc(C2=NCCN2)cc1	none (no result: ERG Ets-DNA blk, Giardia killer, Integrin act MD)
COc1ccc(NC(=S)N(C)CC2COc3ccccc3O2)cc1 (centres undefined)	none
CC(C)(C)c1ccc(/C=N/Nc2cccc(C(=O)O)c2)cc1	none
